Experimental data reported in PubChem BioAssay (NCI).
This is part of a sample that, as a whole, favours compounds with a hit. Of some 79,000 tested, about 15% had one in any assay. A number with no mark means an inactive call. Active and inactive are the calls of the source. Rule as the data show it: active = growth inhibition above about 70%; inactive = the rest.

Tests used:
[1] = NCI Yeast Anticancer Drug Screen. Data for the rad50 strain (AID 155);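 also: 0% = growth of vehicle-only cultures of the same strain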; conditions: S. cerevisiae rad50 strain growth inhibition, hits give high values
Method in brief: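 Compounds were tested on a yeast strain with an engineered DNA damage repair alteration; the reported value is growth inhibition normalised to vehicle treatment.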

[2] = NCI Yeast Anticancer Drug Screen. Data for the mec2-1 strain (AID 157); conditions: S. cerevisiae mec2-1 strain, hits give high values
Method in brief: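 Yeast mec2-1 mutant treated with compound. Readout: growth inhibition vs vehicle controls.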

[3] = NCI Yeast Anticancer Drug Screen. Data for the sgs1 mgt1 strain (AID 161);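 also: 0% = growth of cultures given vehicle only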; conditions: S. cerevisiae sgs1 mgt1 strain, hits give high values
Method in brief: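 Inhibition of yeast growth, normalised to vehicle-treated controls, is reported for a strain bearing genetic alterations in DNA damage repair.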

[4] = NCI Yeast Anticancer Drug Screen. Data for the cln2 rad14 strain (AID 165);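 also: 0% = growth equal to vehicle treated cultures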; conditions: S. cerevisiae cln2 rad14 strain, hits give high values
Method in brief: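 cln2 rad14 yeast strain; compound exposure; growth inhibition read vs vehicle controls.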

[5] = NCI Yeast Anticancer Drug Screen. Data for the bub3 strain (AID 167); conditions: S. cerevisiae bub3 mutant strain, hits give high values
Method in brief: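 Growth of a checkpoint-deficient yeast mutant is measured after compound exposure. Values represent inhibition relative to vehicle.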

[6] = NCI Yeast Anticancer Drug Screen. Data for the mlh1 rad18 strain (AID 175); conditions: S. cerevisiae mlh1 rad18 strain growth inhibition, hits give high values
Method in brief: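 Yeast w/ defined DNA-repair lesions; compound exposure; growth vs vehicle controls → % inhibition.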

[7] = at 5.0 µM (retest, dose inferred, filed as 0.5)
[8] = at 50.0 µM (retest, dose inferred, filed as 5.0)

SMILES | growth inhibition [1, 7] | growth inhibition [1, 8] | growth inhibition ([1]; at 50.0 µM) | growth inhibition [2, 7] | growth inhibition [2, 8] | growth inhibition ([2]; at 50.0 µM) | growth inhibition [3, 7] | growth inhibition [3, 8] | growth inhibition ([3]; at 50.0 µM) | growth inhibition [4, 7] | growth inhibition [4, 8] | growth inhibition ([4]; at 50.0 µM) | growth inhibition [5, 7] | growth inhibition [5, 8] | growth inhibition ([5]; at 50.0 µM) | growth inhibition [6, 7] | growth inhibition [6, 8] | growth inhibition ([6]; at 50.0 µM)
CN(C(=O)C(Cl)Cl)c1ccc(-c2csc(-c3ccccc3)n2)cc1 | 5% | 12% | 12.9% | 10% | -1% | 33.9% | 6% | 20% | -7.4% | -2% | -3% | 95.8% (active) | 2% | 22% | 97% (active) | 4% | 7% | 22.4%
CCCCCCCCCCNC(=O)CBr | 2% | 99% (active) | 83.7% (active) | -2% | 100% (active) | 64.8% | -3% | 99% (active) | -1.3% | 5% | 100% (active) | 18.9% | 14% | 99% (active) | 97.8% (active) | 6% | 99% (active) | 94% (active)
Cc1cccc(C)c1NC(=O)CSC(N)=O | 4% | 22% | 72.2% (active) | -1% | 24% | 65% | 0% | 22% | 87.2% (active) | 5% | -1% | 56.1% | 4% | 42% | 75.5% (active) | 7% | 26% | 73.2% (active)
CCc1nc(N)nc(N)c1-c1ccc(NCCc2ccccc2)c([N+](=O)[O-])c1 | 13% | 16% | 25.9% | 9% | 8% | -2.75% | 17% | 19% | 5.15% | 7% | 6% | 9.75% | 13% | 15% | 14.4% | 7% | 19% | 24.9%
O=C1NC(Cc2ccccc2)C(=O)O1 (configuration not stated) | 0% | -6% | -2.1% | -2% | -3% | 3.35% | -3% | 13% | 11.1% | -11% | 6% | -13.8% | -1% | -2% | 43.9% | -1% | -6% | 4.25%
CC(C)(CCCCC(C)(C)NCC1COc2ccccc2O1)NCC1COc2ccccc2O1 (configuration not stated) | 3% | 73% (active) | 94.6% (active) | -8% | 81% (active) | 96% (active) | -10% | 64% | 96.8% (active) | 0% | 76% (active) | 95% (active) | -15% | 79% (active) | 97.4% (active) | 2% | 74% (active) | 96.2% (active)
COc1ccc(/C=C(/C#N)c2ccccc2)cc1 | 8% | -2% | 67.1% | 9% | 27% | 19.6% | 9% | 2% | 81.5% (active) | 1% | 4% | 16.4% | 10% | 55% | 73.5% (active) | 5% | 19% | 69%
O=C(Oc1cc(Cl)c(Cl)cc1Cl)c1ccco1 | 0% | -1% | -1.8% | 4% | 5% | -5.4% | 0% | -3% | 23.9% | 3% | -5% | -10.2% | 30% | 18% | 84.8% (active) | 1% | -4% | -0.9%
S=P([S][Sn]([S]P(=S)(c1ccccc1)c1ccccc1)([c]1ccccc1)[c]1ccccc1)(c1ccccc1)c1ccccc1 | 22% | 82% (active) | 34.9% | 21% | 73% (active) | 19.6% | 33% | 96% (active) | 91.9% (active) | 25% | 48% | 89.9% (active) | 24% | 69% | 89.2% (active) | 33% | 92% (active) | 77.8% (active)
CCOC(=O)C1=C(N)OC(c2ccccc2)=C(C#N)C1c1ccc(C)cc1 (configuration not stated) | 8% | 90% (active) | 96.1% (active) | 4% | 91% (active) | 97% (active) | 11% | 92% (active) | 97.3% (active) | 0% | 86% (active) | 96.6% (active) | -4% | 87% (active) | 96.3% (active) | 3% | 90% (active) | 96.5% (active)
Oc1ccc(CCCCCc2ccc(O)cc2)cc1 | 4% | 99% (active) | 99.5% (active) | 15% | 100% (active) | 99.6% (active) | 17% | 100% (active) | 99.7% (active) | 1% | 99% (active) | 99.2% (active) | 13% | 100% (active) | 99.6% (active) | 7% | 99% (active) | 99.5% (active)
O=c1[nH]c2ccccc2c2cccc(F)c12 | 12% | 89% (active) | 94.2% (active) | 10% | 76% (active) | 71.3% (active) | 13% | 88% (active) | 94.8% (active) | 4% | 68% | 69.5% | -8% | 78% (active) | 91.8% (active) | 7% | 81% (active) | 86.7% (active)
O=C(CC(=O)Nc1cccc(Cl)c1)NNCC(=O)Nc1nnc(-c2ccccc2)s1 | 8% | 98% (active) | 8.5% | 6% | 99% (active) | 8.05% | 11% | 99% (active) | 0.65% | 3% | 98% (active) | 51.1% | 7% | 99% (active) | -3.45% | 3% | 98% (active) | 9.9%
C/C(=N/NC(=O)Nc1ccc(N=Nc2ccccc2)cc1)c1ccccn1 | -15% | -12% | 15.2% | -7% | -5% | -10.9% | 0% | 19% | 24.8% | 33% | -16% | -4.4% | 3% | 43% | 16.4% | -9% | 15% | 28.1%
Clc1ccc(C2NC(c3ccccc3)c3c(ccc4ccccc34)O2)cc1 (configuration not stated) | -4% | 26% | 70.5% (active) | 7% | 19% | 66.2% | 2% | 39% | 27.1% | 1% | 15% | 81.2% (active) | 3% | 7% | 58.6% | 27% | 53% | 77.7% (active)
COC(=O)CS(=O)(=O)CCS(=O)(=O)CC(=O)OC | -4% | 3% | -0.4% | -2% | 8% | 11.9% | -1% | 14% | 4.65% | -1% | 1% | -1.25% | -1% | 15% | 60.1% | -3% | 11% | 20.4%
CC(C)c1cc(O)c(C(C)(C)C)cc1Cl | -1% | 15% | 74.5% (active) | 2% | 38% | 77.2% (active) | -1% | 24% | 77.3% (active) | 4% | 45% | 72.5% (active) | -11% | 30% | 76.6% (active) | 3% | 47% | 86.8% (active)
O=[N+]([O-])C1=Cc2cc(Cl)ccc2OC1c1cccc2ccccc12 (configuration not stated) | 98% (active) | 83% (active) | 80.5% (active) | 97% (active) | 81% (active) | 88.2% (active) | 97% (active) | 86% (active) | 84.2% (active) | 97% (active) | 80% (active) | 87.1% (active) | 97% (active) | 91% (active) | 85.5% (active) | 98% (active) | 87% (active) | 75.8% (active)
S=C(N/N=C1/CCCC/C1=N/NC(=S)N1CCOCC1)N1CCOCC1 | 38% | 96% (active) | 90.1% (active) | 33% | 99% (active) | 93.7% (active) | 40% | 99% (active) | 91.4% (active) | 32% | 98% (active) | 91.2% (active) | 51% | 99% (active) | 91% (active) | 41% | 97% (active) | 91.2% (active)
